# TDP1 cell CPT – growth inhibition of DT40 Tdp1-/-;hTDP1 cells with camptothecin (screen for TDP1 inhibitors) | chicken DT40 Tdp1-/-;hTDP1 cells + 20 nM CPT, ATP luminescence, 48 h | Potency, µM (highest dose often 46.2 µM), inactives show top-dose activity change, negative = growth inhibition, usual class: inhibitors | actives 12% (n = 420,000) | AID 686979; note: potency is the fitted concentration of half-maximal effect; nearly all actives have a fitted effect of over 55% in size
#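 Chicken DT40 Tdp1-/- cells stably complemented with human TDP1 were seeded at 400 cells/well in medium containing 20 nM camptothecin, exposed to pin-transferred compounds, and grown at 37 °C for at least 48 hr. Viability was read as ATP luminescence.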
# TDP1 cell noCPT – qHTS for Inhibitors of human tyrosyl-DNA phosphodiesterase 1 (TDP1): qHTS in cells in absence of CPT | Potency, µM (highest dose often 46.2 µM), for inactives: top-dose activity change, negative = growth inhibition, usual class: inhibitors | actives 15% (n = 420,000) | DT40 Tdp1-/- hTDP1 cells, no CPT, ATP luminescence, 48 h; note: potency is the fitted concentration of half-maximal effect; nearly all actives have a fitted effect of over 55% in size
#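 Stably hTDP1-transfected Tdp1-null chicken DT40 cells were treated with library compounds minus camptothecin and grown for at least 48 hr at 37 °C, after which cellular ATP was quantified by luminescence.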
# IL1B secr inh – inhibitors of inflammasome signaling (IL-1 beta secretion) | actives 4.7% (n = 360,000) | THP-1 LPS/ATP IL-1B secretion, AlphaLISA, 16 h; active compounds read low | activity change, % at 57.5 µM | AID 743279; in the data active = activity change below about -50%; inconclusive = mostly about -30% to -49%
#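 Secreted IL-1B measured by AlphaLISA bead assay after 16 h compound exposure of THP-1 cells; compounds (final up to 57.5 uM) added 1 h before LPS (250 ng/mL) and ATP (1.25 mM) stimulation; lower signal means less secretion.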
# TDP1 block – TDP1 (human) enzyme inhibition; Q9NUW8; actives 0.28% (n = 350,000); recombinant TDP1, AlphaScreen DNA substrate cleavage; Potency, µM (doses to about 130 µM), for inactives: top-dose activity change, negative = inhibition, hits mostly inhibitors; AID 485290; note: potency is the fitted concentration of half-maximal effect; nearly all actives have a fitted effect of over 40% in size
# Target sequence (Q9NUW8 whole entry, looked up): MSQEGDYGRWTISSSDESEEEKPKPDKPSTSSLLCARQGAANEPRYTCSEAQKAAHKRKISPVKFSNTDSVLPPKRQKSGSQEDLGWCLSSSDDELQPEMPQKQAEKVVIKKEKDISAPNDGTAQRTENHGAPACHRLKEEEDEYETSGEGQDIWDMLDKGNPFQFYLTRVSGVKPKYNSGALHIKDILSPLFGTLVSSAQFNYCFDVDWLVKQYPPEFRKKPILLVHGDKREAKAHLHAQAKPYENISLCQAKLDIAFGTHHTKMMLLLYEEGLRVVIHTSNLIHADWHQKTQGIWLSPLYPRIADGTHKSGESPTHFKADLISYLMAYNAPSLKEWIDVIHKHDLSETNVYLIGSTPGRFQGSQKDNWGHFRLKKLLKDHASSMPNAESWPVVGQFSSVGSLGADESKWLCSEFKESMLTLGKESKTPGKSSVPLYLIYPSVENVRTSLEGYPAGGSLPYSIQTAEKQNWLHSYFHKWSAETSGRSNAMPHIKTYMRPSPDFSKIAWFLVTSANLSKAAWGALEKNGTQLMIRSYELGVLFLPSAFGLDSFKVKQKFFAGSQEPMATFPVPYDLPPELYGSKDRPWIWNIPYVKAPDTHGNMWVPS
#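 Steps: enzyme plus compound, 15 min RT; add biotin/phosphotyrosine-FITC oligonucleotide (15 nM final), react 5 min; add donor/acceptor beads (10 ug/ml final), 10 min; read AlphaScreen. Tdp1 at 1 nM final.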
# Giardia killer – kills Giardia lamblia; Giardia lamblia trophozoite viability; activity change, % at 7.66 µM, hits read low; actives 0.15% (n = 340,000); in the data active = activity change below about -80%; inconclusive = between about -30% and that limit;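 note: parasites exposed to compound for two days anaerobically before the ATP read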
#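 Luminescent ATP signal served as the viability read-out, measured 15-30 min after adding ATP detection reagent to trophozoites that had been incubated with compounds for 48 hrs at 37 deg C anaerobically at 100 cells/well.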
# ELG1 DNA repair – inhibitors of ELG1-dependent DNA repair in HEK293T cells | Potency, µM (titrated, usually from 46.1 µM), without a hit: at the top dose activity change, negative = inhibition, hits mostly inhibitors | HEK293T ELG1-luciferase reporter, luminescence, 16 h; DNA damage induced by 5-fluorouridine | actives 2.3% (n = 330,000) | AID 504467; note: potency is the fitted concentration of half-maximal effect; nearly all actives have a fitted effect of over 55% in size
#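 Step one: seed 2,000 cells per well. Step two: pin-transfer compound or DMSO alongside 5-fluorouridine. Step three: incubate 16 hr, 37 °C, 5% CO2. Step four: add ONE-Glo, wait 30 min, read luminescence.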
# Numbers without * were called inactive; ? = inconclusive; . = no result shown; [ ] = dose if it differs, or a comment. Rows were chosen to be rich in hits. Some 19% of all compounds tested hit in one or more screens of this group. Unless noted, calls come from the whole dose curve; as a rule, active = well fitted curve in the direction sought with a large enough effect; inconclusive = small, poorly fitted or top-dose-only effect, or another doubt; inactive = no such curve, though single readings can be large; an effect the other way counts as inactive or inconclusive. % is set by controls: 0 for no effect and ±100 for the full control effect.
SMILES,TDP1 cell CPT,TDP1 cell noCPT,IL1B secr inh,TDP1 block,Giardia killer,ELG1 DNA repair
COc1ccc(NS(=O)(=O)c2cc(C(=O)NNC(=O)c3ccncc3)ccc2OC)c(OC)c1,-9%,-5%,14,0%,-13,14%
CCOC(=O)c1cc(S(=O)(=O)N2CCN(c3cc(C)ccc3C)CC2)[nH]n1,?,?,.,3%,.,.
CCCCn1c(NC(=O)c2ccccc2Cl)c(C#N)c2nc3ccccc3nc21,23µM*,26µM*,-98*,-8%,12,23µM*
CCn1cc(CN2Cc3ccccc3OC(c3ccccc3OC)C2)c(C)n1 (centres undefined),-8%[9.04 µM],?,.,.,.,.
COc1ccccc1NC(=O)COc1ccccc1C(=O)c1cnn(-c2ccccc2)c1,21µM*,23µM*,0,3%,4,0%
COc1ccc2[nH]c3c(c2c1)CCNC3c1ccc([N+](=O)[O-])o1 (centres undefined),9.2µM*,6.5µM*,-15,.,-29,?
O=C(Nc1ccc(Br)cc1)c1cccn1-c1ncc(C(F)(F)F)cc1Cl,16µM*,?,-23,-2%,2,0%
CS(=O)(=O)N1CCN(c2ccc(C(=O)N3CCOCC3)cc2[N+](=O)[O-])CC1,-5%,-19%,-1,-1%,-3,6%
CCn1c(CNC(=O)C23CC4CC(CC(C4)C2)C3)nnc1SC,6%,1%,10,0%,-2,-6%
O=C(c1ccncc1)N1CCC[C@@]2(CCN(Cc3ccccc3)C2)C1,9%,-8%,.,.,.,.
COc1ccc(N2CCN(C(c3ccccc3OC)c3nnnn3C3CCCC3)CC2)cc1 (centres undefined),23µM*,21µM*,?,8%,-4,-15%
CC1Sc2ccc(S(=O)(=O)N3CCC(C(=O)Nc4ccc(Cl)cc4)CC3)cc2NC1=O (centres undefined),21µM*,9.2µM*,-19,1%,25,4.6µM*
Cc1ccc2nc(NC(=O)CN3C(=O)NC4(CCCCC4)C3=O)sc2c1,?,?,0,.,6,?
Cc1ccc2[nH]c3c(=O)n(CC(=O)N4CCCCC4)ncc3c2c1,-16%,17%,.,0%,.,.
Cc1cc(C)n(-c2nc(NC(C)(C)C)nc(NC(C)(C)C)n2)n1,2.1µM*,1.8µM*,14,4%,-6,?
CCC/C=C/c1ccc(CN2C(C)C(=O)N(Cc3cn(CCOCOC)nn3)CCS2(=O)=O)cc1 (centres undefined),-13%,?,12,.,.,.
O=C(CSc1nc(COc2ccccc2)nc2ccccc12)NC1CCCC1,-2%,-24%,-1,-3%,16,13%
Cc1nc2ccccc2c(=O)n1/N=C/c1cn[nH]c1-c1ccccc1,?,15µM*,-14,1%,-1,?
Cc1c(C(=O)NCc2ccc(F)cc2)oc2ccc(S(=O)(=O)N3CCCCC3)cc12,23µM*,?,.,3%,.,.
COc1ccccc1Nc1nn2c(=O)c3ccc(C(=O)NCc4ccc(F)cc4)cc3nc2s1,3.7µM*,2.3µM*,.,0%,.,.
CCOc1ccc2nc(NC3=NC(c4ccc(OC)cc4)CC(=O)N3)nc(C)c2c1 (centres undefined),23µM*,21µM*,-103*,6%,0,?
Cc1cc(C)nc(Nc2nc(C(N)CCc3ccccc3)cs2)n1 (centres undefined),?,21µM*,-21,.,.,.
CCOC(=O)c1c(C)nc2sc3c(=O)[nH]cnc3c2c1-c1ccc(OC)cc1,-19%,?,0,5%,-20,21µM*
CC12CCC(C(=O)N3CCN(Cc4ccccc4)CC3)(OC1=O)C2(C)C (centres undefined),-11%,-18%,-13,5%,15,-5%
CCOC(=O)c1cnc2c(cnn2CC)c1NN=C(C)C,?,?,.,-13%[56.1 µM],.,.
SMILES,TDP1 cell CPT,TDP1 cell noCPT,IL1B secr inh,TDP1 block,Giardia killer,ELG1 DNA repair
COc1cc(NC(=O)c2cccc(Cl)c2)ccc1NC(=O)c1cccs1,?,18µM*,.,5%,7,?
CCCCC1=CC2=C(OC(C)=O)C(=O)C(C)(OC(=O)CC)C(=O)C2=CO1 (centres undefined),.,.,.,4%,.,.
CCOC(=O)CCC(=O)NNC(=O)c1ccc(NC(=O)c2ccccc2)cc1,18µM*,?,-8,.,-8,27%
N#Cc1cccc(N2[C@@H](Cc3cc4ccccc4n3Cc3ccccc3)COC[C@H]2Cc2ccc3ccccc3c2)c1,-10%,-9%,12,.,.,.
CCC1=NN(C(=O)c2ccc([N+](=O)[O-])cc2)C(O)(c2ccccc2)C1 (centres undefined),?,?,-24,.,-6,?
COc1ccc(C)cc1S(=O)(=O)NCc1ccccn1,1%,2%,-11,.,.,.
CCOc1ccc(-n2c(-c3ccccc3)c[n+]3c2CCCCC3)cc1,0.15µM*,0.029µM*,-56*,-3%,-8,?
CC(C)C(c1nnnn1Cc1ccccc1)N(Cc1ccco1)Cc1cccs1 (centres undefined),?,21µM*,-10,6%,6,?
Cc1ccc(COC(=O)c2[nH]c3c(c2C)C(=O)CC(c2ccc(Cl)cc2)C3)cc1 (centres undefined),12µM*,9.2µM*,.,-8%,.,.
COc1ccc(C(CNC(=O)c2ccc(C)cc2)N2CCOCC2)cc1 (centres undefined),?,?,.,4%,.,.
Cc1cc(C(=O)COC(=O)c2n[nH]c3ccccc23)c(C)n1CC1CCCO1 (centres undefined),-19%,?,6,6%,?,?
COc1ccc(C(c2nnnn2Cc2ccc(F)cc2)N2CCN(c3ccccc3)CC2)cc1 (centres undefined),?,?,-20,5%,17,-26%
CC(C)NC(=O)C1C(c2ccccc2)=Nc2ccccc2N1C(=O)c1ccc(C(F)(F)F)cc1 (centres undefined),?,?,1,.,.,.
c1ccc(Cn2c(CNc3nc4ccccc4n3CCN3CCCCC3)nc3ccccc32)cc1,?,?,-51*,8%,19,?
CCCOc1ccc(C(=O)NNC(=S)NC(=O)CC)cc1,4.6µM*,2.6µM*,55,9%,-14,?
O=C(NCCc1csc(-c2cccc(F)c2)n1)C(=O)Nc1cc(F)ccc1F,-14%,-16%,.,3%,.,.
CCOC(=O)CC1(NC(=O)C2CCC(=O)N(CCc3ccccc3)C2)CCCCC1 (centres undefined),2%,-4%,-22,1%,-4,?
CC(C(=O)N1CCCc2ccccc21)N1CCN(S(=O)(=O)c2ccccc2F)CC1 (centres undefined),?,?,23,2%,2,?
CC(=O)c1cccc(NC(=O)C2(C)Cc3c(-c4ccccc4)ccnc3O2)c1 (centres undefined),23µM*,23µM*,-9,.,.,.

# Screening data: PubChem, National Center for Advancing Translational Sciences (NCATS)
